Assay outcomes as filed in PubChem.
NS1 inh: influenza NS1 inhibition; actives 0.4% (n = 270,000); Potency, µM (titrated, usually from 46.1 µM); calls by dose curve; note: actives are rising curves; nearly all actives have a fitted effect of over 50% in size
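Read-out: OD600 growth recovery of NS1-expressing budding yeast. Cells grown overnight at 30C in -URA glucose medium, washed, resuspended and diluted 1:100 in 2% galactose assay medium, pH 6.0. Same strain lacking NS1 served as positive control.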
TbPYK inhibitor: T. brucei pyruvate kinase inhibition. Q57TT1. TbPYK enzyme, Kinase-Glo Plus ATP luminescence, 45 min. Potency, µM (top dose mostly 76.8 µM), actives largely listed as inhibitors. actives 0.12% (n = 410,000); note: nearly all actives have a fitted effect of over 50% in size
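Luminescence from Kinase-Glo Plus, added after a 45-minute room-temperature reaction, served as the end-point read-out. The enzyme and substrate were preincubated with compound before ADP (130 uM final) initiated turnover. Concentration-effect curves came from normalized qHTS data.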
LmPK inh: LmPK (Leishmania mexicana) enzyme inhibition; purified LmPK, Kinase-Glo ATP luminescence, 1 h; actives 0.37% (n = 290,000); Potency, µM (series often up to 57.5 µM), actives largely listed as inhibitors
Target sequence (Q27686 whole entry, looked up): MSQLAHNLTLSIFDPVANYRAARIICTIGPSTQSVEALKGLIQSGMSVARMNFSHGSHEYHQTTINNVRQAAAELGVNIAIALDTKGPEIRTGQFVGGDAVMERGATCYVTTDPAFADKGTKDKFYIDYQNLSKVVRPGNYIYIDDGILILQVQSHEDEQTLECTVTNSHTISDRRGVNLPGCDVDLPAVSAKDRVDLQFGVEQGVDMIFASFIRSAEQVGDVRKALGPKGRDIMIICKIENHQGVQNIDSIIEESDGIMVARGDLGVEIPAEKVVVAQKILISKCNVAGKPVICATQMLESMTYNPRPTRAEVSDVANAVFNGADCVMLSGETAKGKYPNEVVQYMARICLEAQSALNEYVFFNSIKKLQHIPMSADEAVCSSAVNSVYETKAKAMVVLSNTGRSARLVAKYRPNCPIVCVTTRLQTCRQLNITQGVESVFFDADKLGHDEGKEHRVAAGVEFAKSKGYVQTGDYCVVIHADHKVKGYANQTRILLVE
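Purified LmPK (0.1 nM) converted ADP (0.1 mM) to ATP with PEP (0.5 mM) in imidazole buffer pH 7.2 with KCl and MgCl2, 1 h at room temperature. ATP was read by Kinase-Glo luminescence; data normalized to uninhibited and no-enzyme controls.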
Sm TGR block: S. mansoni TGR enzyme inhibition; Q962Y6; purified TGR, DTNB reduction, TNB absorbance 405 nm; Potency, µM (doses to about 114 µM), usual class: inhibitors; actives 3% (n = 360,000); AID 485364; note: nearly all actives have a fitted effect of over 60% in size
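TGR 20 nM + NADPH 100 uM (dispensed conc.), cpd preinc 15 min RT; start with NADPH (500 uM addition) then DTNB (15 mM addition). Kinetic TNB absorbance, 405 nm filter. Four-parameter Hill fit across titration.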
SARS PLP yeast: SARS-CoV PLP inhibition in yeast; S. cerevisiae expressing SARS-CoV PLpro, growth rescue; Potency, µM (top dose mostly 32.9 µM), actives largely listed as activators; actives 0.19% (n = 330,000); AID 485353; calls by dose curve; note: nearly all actives have a fitted effect of over 55% in size
RE007 growth inh: less growth of the S. pombe RE007 Vpr strain; S. pombe RE007 Vpr strain, BacTiter-Glo ATP luminescence, 24 h; Potency, µM (doses to about 92.2 µM), hits mostly inhibitors; actives 0.21% (n = 360,000); active = well fitted falling curve with a large enough effect; inconclusive = small, poorly fitted or top-dose-only effect; inactive = no such curve, though single readings can be large or run the other way; note: nearly all actives have a fitted effect of over 50% in size
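Fission yeast RE007 carrying one integrated HIV-1 vpr copy, seeded at OD 0.01 in PMG+AL medium with 23 nL pinned compound. Grown 24 h at 30 degrees; viability read by BacTiter-Glo luminescence after 5 min.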
Hits are given with their value; – = inactive; ? = inconclusive; · = no result given; [ ] = another dose, or the depositor's remark. Shown are actives, neighbours in structure and some others; about 3.3% of the full set was active somewhere. Unless noted, calls come from the whole dose curve; as a rule, active = well fitted curve in the direction sought with a large enough effect; inconclusive = small, poorly fitted or top-dose-only effect, or another doubt; inactive = no such curve, though single readings can be large; an effect the other way counts as inactive or inconclusive.

SMILES | NS1 inh | TbPYK inhibitor | LmPK inh | Sm TGR block | SARS PLP yeast | RE007 growth inh
COc1cccc(-n2c(C)c3c(OC)cccc(=O)c3c2C)c1 | ? | – | – | 22µM | – | –
Cc1cccc(N2C(=O)CC(Sc3nc(C)cc(C)n3)C2=O)c1 (stereo unspecified) | – | – | – | – | – | –
CCN1CCN(C(c2ccc(F)cc2)c2c(O)cc(C)n(CCOC)c2=O)CC1 (stereo unspecified) | · | – | · | 4.5µM | · | ·
Cc1cccn2c(=O)c(C=O)c(Cl)nc12 | – | – | – | 6.31µM | – | –
COc1ccc(F)cc1S(=O)(=O)NCC(c1ccco1)S(=O)(=O)c1ccc(F)cc1 (stereo unspecified) | · | – | · | 0.32µM | · | ·
COCc1ccc([C@@H]2C[C@H]3CN(Cc4cccnc4)C(=O)[C@]34CCCN24)o1 | – | – | – | 45µM | – | –
COc1ccc(C(=O)c2cn(Cc3ccccc3F)c3cc4c(cc3c2=O)OCCO4)cc1OC | · | – | · | – | · | ·
COc1ccc(-c2nc3ccccc3o2)cc1NC(=O)C(C)(C)Oc1ccc(Br)cc1 | · | – | · | – | · | ·
O=C(CNC(=O)c1ccccc1F)N/N=C\C=C\c1ccccc1 | – | – | – | 22.4µM | ? | –
Cc1cc(C)cc(N2C(=O)CC(Cn3nc(C)cc3C)C2=O)c1 (stereo unspecified) | – | – | – | – | – | –
O=C(CSc1nc(=O)n(Cc2ccccn2)c2c1CCC2)Nc1ccccc1 | · | – | · | – | · | ·
Cc1ccc(/C=C/C2=Cc3c(sc(NC(=O)CSc4n[nH]c(N)n4)c3C#N)C(C)(C)C2)o1 | – | · | – | 2.51µM | – | ·
CCCCN(C(=O)C(C)Oc1ccc(Br)cc1)c1c(N)n(Cc2ccccc2)c(=O)[nH]c1=O (stereo unspecified) | – | ? | – | 89µM | – | –
C=C(C)Cn1c(SCC)nc2ccccc2c1=O | – | – | – | – | – | –
O=C(COC(=O)/C=C/c1ccco1)NCc1ccc(Cl)cc1 | · | – | · | 18µM | – | –
COc1ccc(N2CCC(CNC(=O)Nc3ccc(OC)cc3OC)C2)cc1 (stereo unspecified) | – | – | – | 45µM | – | –
O=C1NC(=S)N(c2ccc(F)cc2)C(=O)/C1=C\c1ccoc1 | · | ? | – | 32µM | – | –
CCCOc1ccc(NC(=O)C2CC(=O)N/C(=N/N=C(C)/C=C/c3ccc(N(C)C)cc3)S2)cc1 (stereo unspecified) | ? | – | – | – | – | –
Cc1ccc(CS(=O)(=O)Cc2ccc(C(=O)NCc3ccccn3)o2)cc1 | – | – | – | 39.8µM | – | –
COc1ccc2nc3cccc(OC)c3nc2c1 | · | – | – | 20µM | – | ?
CCC1Oc2ccc(C)cc2N(CC(=O)N(Cc2ccncc2)Cc2ccco2)C1=O (stereo unspecified) | – | – | – | 22µM | – | –
Cc1ccc(-n2ncc3c(NC4CCCCCC4)ncnc32)cc1 | · | – | · | – | · | ·
Cc1ccc(-c2ccc(CCC(=O)O)n2NC(=O)c2ccco2)cc1 | – | – | – | ? | – | –
O=C(CO)[C@@H](O)C(O)[C@@H](O)CO (stereo partly specified) | · | – | · | · | · | ·
CS(=O)(=O)Nc1ccccc1C(=O)N1CCN(c2ccccc2)CC1 | – | · | – | – | – | ·
SMILES | NS1 inh | TbPYK inhibitor | LmPK inh | Sm TGR block | SARS PLP yeast | RE007 growth inh
Cc1cccc(N2CCN(C(=O)CN3C(=O)COc4ccc(S(=O)(=O)N5CCCCCC5)cc43)CC2)c1C | · | – | · | – | · | ·
OC[C@@H]1O[C@@H](n2cnc3c(SCc4ccccc4)ncnc32)[C@@H](O)[C@H]1O | – | · | · | · | · | ·
Cc1cccc(C(=O)n2nc(-c3ccco3)nc2NCc2ccccc2)c1 | · | – | · | 35µM | · | ·
CCN1CC2=C(OC(N)=C(C#N)C2c2cccs2)/C(=C/c2cccs2)C1 (stereo unspecified) | – | – | – | 35µM | – | –
Cc1ccc(-c2cc3ccccc3nc2N2CCCC2)cc1 | – | – | – | – | – | –
NNC(=O)CCCNc1ncc(C(F)(F)F)cc1Cl | · | – | – | – | – | –
CC(=O)c1ccc(C(=O)N(Cc2cccnc2)c2nc3c(C)c(C)ccc3s2)cc1 | · | –[15.4 µM] | · | – | · | ·
COC(=O)c1c(C(=O)OC)c(-c2ccc(OC)cc2)n2c1CS(=O)(=O)C2 | – | – | – | 50µM | – | –
N#CCc1c(C#N)c(N)nc(Nc2ccccc2)c1C#N | – | – | – | 20µM | – | –
N#Cc1nc(-c2ccco2)oc1N1CCc2ccccc2C1 | – | – | – | 50µM | – | –
COc1ccc(N2C(=O)CC(N3CCN(C(=O)c4ccco4)CC3)C2=O)cc1 (stereo unspecified) | – | – | – | ? | – | –
CCC(=O)N1CCC2(CC1)Oc1ccc(F)cc1C(=O)C21CC(c2ccccc2)=NO1 (stereo unspecified) | – | – | – | 50µM | – | –
CCOC(=O)C1=C(C)OC(N)=C(C#N)C1c1cccs1 (stereo unspecified) | · | – | – | ? | – | –
COc1cccc(/C=N/Nc2nccnc2Cl)c1O | – | ? | 10µM | – | – | 35µM
CCCCn1c(-c2cccs2)nc2nc3ccccc3nc21 | – | – | – | – | – | –
CCc1ccccc1NC(=O)CN(C)Cc1c(O)ccc2ccccc12 | – | – | – | 0.71µM | – | ?
NC(=O)c1ccc(N=Cc2c(O)n(Cc3ccco3)c(=O)[nH]c2=O)cc1 | – | – | – | 39.8µM | – | –
O=C(CCCCn1c(=O)c2ccccc2n(Cc2ccccc2Cl)c1=O)NCc1ccc2c(c1)OCO2 | · | – | · | – | · | ·
Cc1ccc(N2C(=O)NC(=O)/C(=C\c3ccoc3)C2=O)cc1 | · | ? | – | – | – | –
COc1cc2cc(NC(C)=O)cc(NCc3ccccc3)c2cc1OC | ? | – | – | 35µM | – | –
CN(C)/C=C1/C(=O)NC(=O)N(CCNc2ncc(C(F)(F)F)cc2Cl)C1=O | – | – | – | 11µM | – | –
CN(CC(=O)Nc1ccccc1Cl)C(=O)COC(=O)c1nc(Cl)c(Cl)c(Cl)c1Cl | – | – | – | 18µM | – | –
N#Cc1nc(-c2cccc3ccccc23)oc1NCC#CCOC(=O)c1cccs1 | · | · | · | – | – | ·
Oc1ccc(C=NNc2ccccn2)c(O)c1 | · | – | · | · | · | –
